Source: PubChem BioAssay AID1159580 (chemical genetic matrix, 2015)
“And” between values parts separate entries of the source, which are not always exact repeats. Identical values can stand only once. Hit rate of the full screen: of about 5,500 compounds, about 2,000 (36%) were called active. Another 18% or so got no clear call; they are omitted. Cut-off read from the data, not from the text of the source: active = normalized growth mostly below about 0.91 (no sharp cut-off); inconclusive = no clear call, values can overlap the other calls; inactive = mostly above about 0.92. Some of the results follow.

Assay: chemical genetic growth profiling, strain panel (AID 1159580);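 note: tested at 20 µM; growth read once vehicle control cultures reached saturation at 30 °C; 1 = growth at the plate median or of vehicle wells; lower values mean less growth of the strain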
Details: S. cerevisiae deletion strains, growth OD

Measured: normalized growth

CCCCCC1C(=O)CCC1CC(=O)O (stereo unspecified)
inactive: locus YAL013W, strain DEP1, hits give low values 0.997 | locus YAL021C, strain ccr4, hits give low values 0.984 | locus YAL026C, strain drs2, hits give low values 0.994 | locus YAL030W, strain snc1, hits give low values 0.984 | locus YBL061C, strain skt5, hits give low values 0.988 | locus YBR009C, strain hhf1, hits give low values 1.01 | locus YBR021W, strain FUR4, hits give low values 0.991 | locus YBR023C, strain chs3, hits give low values 0.99 | locus YBR171W, strain sec66, hits give low values 1 | locus YBR229C, strain ROT2, hits give low values 1 | locus YBR231C, strain swc5, hits give low values 1 | locus YBR279W, strain paf1, hits give low values 0.98 | locus YCL011C, strain gbp2, hits give low values 0.995 | locus YCL016C, strain dcc1, hits give low values 0.98 | locus YCL029C, strain bik1, hits give low values 0.998 | locus YCL061C, strain MRC1, hits give low values 0.991 | locus YCL069W, strain vba3, hits give low values 0.995 | locus YCR088W, strain abp1, hits give low values 0.976 | locus YDL005C, strain med2, hits give low values 0.982 | locus YDL035C, strain GPR1, hits give low values 1.01 | locus YDL040C, strain nat1, hits give low values 0.995 | locus YDL074C, strain BRE1, hits give low values 1.01 | locus YDL101C, strain DUN1, hits give low values 1.01 | locus YDL134C, strain PPH21, hits give low values 1.06 | locus YDL185W, strain tfp1, hits give low values 0.974 | locus YDL192W, strain arf1, hits give low values 0.986 | locus YDR001C, strain nth1, hits give low values 0.986 | locus YDR069C, strain doa4, hits give low values 1.01 | locus YDR101C, strain arx1, hits give low values 0.99 | locus YDR137W, strain rgp1, hits give low values 0.998 | locus YDR150W, strain NUM1, hits give low values 1.02 | locus YDR159W, strain sac3, hits give low values 0.997 | locus YDR162C, strain NBP2, hits give low values 1.04 | locus YDR195W, strain ref2 0.999 | locus YDR297W, strain sur2, hits give low values 0.988 | locus YDR318W, strain mcm21, hits give low values 0.992 | locus YDR334W, strain swr1, hits give low values 0.981 | locus YDR335W, strain msn5, hits give low values 0.981 | locus YDR388W, hits give low values 0.994 | locus YDR392W, strain spt3, hits give low values 0.91 | locus YDR502C, strain sam2, hits give low values 1.01 | locus YEL003W, strain gim4, hits give low values 0.987 | locus YEL037C, strain rad23, hits give low values 0.972 | locus YEL061C, strain CIN8 (second series), hits give low values 0.984 | locus YEL061C, strain CIN8, hits give low values 1 | locus YER015W, strain faa2, hits give low values 0.983 | locus YER016W, strain bim1, hits give low values 0.984 | locus YER110C, hits give low values 0.982 | locus YER111C, strain swi4, hits give low values 0.975 | locus YER155C, strain BEM2 (second series), hits give low values 0.982 | locus YER155C, strain BEM2, hits give low values 0.989 | locus YER167W, strain BCK2, hits give low values 1.01 | locus YFR010W, strain ubp6, hits give low values 0.987 | locus YGL078C, strain dbp3, hits give low values 0.988 | locus YGL086W, strain mad1, hits give low values 0.994 | locus YGL167C, strain pmr1, hits give low values 0.986 | locus YGL173C, strain kem1, hits give low values 0.989 | locus YGL227W, strain vid30, hits give low values 0.998 | locus YGL240W, strain doc1, hits give low values 0.998 | locus YGL248W, strain PDE1, hits give low values 0.998 | locus YGL253W, strain hxk2, hits give low values 0.996 | locus YGR135W, strain pre9, hits give low values 0.994 | locus YGR252W, strain gcn5, hits give low values 0.993 | locus YHR013C, strain ard1, hits give low values 0.972 | locus YHR027C, strain rpn1, hits give low values 0.98 | locus YHR030C, strain SLT2, hits give low values 0.992 and 0.982 | locus YHR079C, strain IRE1 (second series), hits give low values 0.987 | locus YHR079C, strain IRE1, hits give low values 0.99 | locus YHR094C, strain hxt1, hits give low values 0.969 | locus YHR129C, strain ARP1, hits give low values 1 | locus YHR142W, strain chs7, hits give low values 0.973 | locus YHR200W, strain rpn10, hits give low values 0.988 | locus YIL066C, strain RNR3, hits give low values 1.03 | locus YIL073C, strain SPO22, hits give low values 1.04 | locus YIL125W, strain kgd1, hits give low values 0.985 | locus YIR030C, strain dcg1, hits give low values 0.986 | locus YJL092W, strain hpr5, hits give low values 0.983 | locus YJL095W, strain BCK1 (second series), hits give low values 0.993 | locus YJL095W, strain BCK1, hits give low values 1.05 and 0.989 | locus YJL115W, strain asf1, hits give low values 0.973 | locus YJL129C, strain trk1, hits give low values 0.961 | locus YJL134W, strain LCB3, hits give low values 0.991 | locus YJL154C, strain vps35, hits give low values 0.982 | locus YJL164C, strain tpk1, hits give low values 0.998 | locus YJL166W, strain qcr8, hits give low values 0.996 | locus YJL168C, strain set2, hits give low values 0.991 | locus YJL187C, strain SWE1 (second series), hits give low values 1.02 | locus YJL187C, strain SWE1, hits give low values 0.984 | locus YJR043C, strain POL32, hits give low values 1.03 | locus YJR066W, strain TOR1, hits give low values 0.967 | locus YKL009W, strain mrt4, hits give low values 0.972 | locus YKL068W, hits give low values 0.981 | locus YKL085W, strain MDH1 (second series), hits give low values 0.992 | locus YKL085W, strain MDH1, hits give low values 0.992 | locus YKL160W, strain elf1, hits give low values 0.978 | locus YKL190W, strain CNB1, hits give low values 1 | locus YKR001C, strain vps1, hits give low values 0.987 | locus YKR026C, strain gcn3, hits give low values 0.985 | locus YKR091W, strain srl3, hits give low values 0.98 | locus YLL001W, strain dnm1, hits give low values 0.961 | locus YLL026W, hits give low values 0.994 | locus YLL041C, strain sdh2, hits give low values 0.989 | locus YLR027C, strain aat2, hits give low values 0.984 | locus YLR039C, strain RIC1, hits give low values 1.06 | locus YLR058C, strain SHM2, hits give low values 1.01 | locus YLR102C, strain apc9, hits give low values 0.978 | locus YLR113W, strain HOG1, hits give low values 0.95 | locus YLR221C, strain rsa3, hits give low values 0.993 | locus YLR258W, strain gsy2, hits give low values 0.986 | locus YLR262C, strain YPT6 (second series), hits give low values 0.99 | locus YLR262C, strain YPT6, hits give low values 1.07 | locus YLR268W, strain sec22, hits give low values 1 | locus YLR320W, strain mms22, hits give low values 0.967 | locus YLR330W, strain CHS5, hits give low values 0.993 | locus YLR342W, strain FKS1 (second series), hits give low values 1.02 | locus YLR342W, strain FKS1, hits give low values 0.982 | locus YLR357W, strain rsc2, hits give low values 0.994 | locus YLR370C, strain arc18, hits give low values 0.983 | locus YLR371W, strain rom2, hits give low values 0.987 | locus YLR384C, strain iki3, hits give low values 0.978 | locus YLR418C, strain cdc73, hits give low values 0.989 | locus YML016C, strain PPZ1, hits give low values 0.995 | locus YML032C, strain rad52, hits give low values 0.987 | locus YML120C, strain ndi1, hits give low values 0.99 | locus YML124C, strain tub3, hits give low values 0.985 | locus YMR058W, strain fet3, hits give low values 0.983 | locus YMR078C, strain ctf18, hits give low values 1.01 | locus YMR125W, strain sto1, hits give low values 0.965 | locus YMR129W, hits give low values 0.989 | locus YMR205C, strain PFK2, hits give low values 0.969 | locus YMR223W, strain ubp8, hits give low values 0.994 | locus YMR231W, strain pep5, hits give low values 0.983 | locus YMR307W, strain GAS1, hits give low values 1.06 | locus YNL067W, strain RPL9B, hits give low values 1.04 | locus YNL071W, strain lat1, hits give low values 0.99 | locus YNL128W, strain TEP1, hits give low values 1 | locus YNL183C, strain NPR1, hits give low values 0.931 | locus YNL209W, strain ssb2, hits give low values 0.995 | locus YNL233W, strain BNI4, hits give low values 1.03 | locus YNL248C, strain rpa49, hits give low values 0.99 | locus YNL250W, strain rad50, hits give low values 0.976 | locus YNL271C, strain bni1, hits give low values 0.969 | locus YNL298W, strain CLA4, hits give low values 0.968 | locus YNL307C, strain MCK1, hits give low values 0.989 | locus YNL322C, strain KRE1 (second series), hits give low values 0.972 | locus YNR049C, strain mso1, hits give low values 0.984 | locus YNR052C, strain pop2, hits give low values 0.975 | locus YOL006C, strain TOP1, hits give low values 1.02 | locus YOL012C, strain htz1 1.21 | locus YOL147C, strain pex11, hits give low values 0.986 | locus YOR001W, strain rrp6, hits give low values 0.997 | locus YOR061W, strain CKA2, hits give low values 0.996 | locus YOR069W, strain VPS5, hits give low values 0.993 | locus YOR070C, strain gyp1, hits give low values 0.99 | locus YOR080W, strain dia2, hits give low values 0.987 | locus YOR083W, strain WHI5, hits give low values 0.959 | locus YOR106W, strain vam3, hits give low values 0.987 | locus YOR136W, strain idh2, hits give low values 0.982 | locus YOR144C, strain elg1, hits give low values 0.994 | locus YOR184W, strain ser1, hits give low values 1.02 | locus YOR231W, strain MKK1, hits give low values 1.01 | locus YOR265W, strain rbl2, hits give low values 0.989 | locus YOR270C, strain vph1, hits give low values 0.961 | locus YOR290C, strain snf2, hits give low values 0.916 | locus YOR316C, strain cot1, hits give low values 0.981 | locus YPL051W, strain arl3, hits give low values 0.982 | locus YPL055C, strain LGE1, hits give low values 1.06 | locus YPL078C, strain atp4, hits give low values 0.979 | locus YPL106C, strain sse1, hits give low values 0.99 | locus YPL240C, strain hsp82, hits give low values 0.985 | locus YPL256C, strain CLN2, hits give low values 0.964 | locus YPR119W, strain clb2, hits give low values 0.988 | locus YPR141C, strain kar3, hits give low values 0.981 | locus YPR163C, strain tif3, hits give low values 0.978 | locus YPR167C, strain met16, hits give low values 0.997 | strain wtn01, hits give low values 1.01
